Here are results for 26 compounds from PubChem BioAssay AID720541 (National Center for Advancing Translational Sciences (NCATS), 2013).

Screen size: about 1,300 compounds; about 420 (32%) were called active. Inconclusive results (about 32%) are left out. Some of the results follow. Values without a mark were called inactive. Calls follow the shape of the dose curve; as a rule, active = well fitted inhibition curve with a large enough effect; inconclusive = small, poorly fitted or top-dose-only effect; inactive = no such curve, though single readings can be large or run the other way.
% is scaled to controls: 0 for no effect and ±100 for the full control effect; potency is read from the fitted curve at half-maximal effect.

This assay deals with C-terminal-binding protein 1 (Homo sapiens) (UniProt Q13363). Nature of the assay: qHTS for Inhibitors of the Phosphatase Activity of Eya2: Carboxyl-terminal binding protein (CtBP) Counterscreen for Cherry-picked Compounds. Also: nearly all actives have a fitted effect of over 65% in size. The settings on record: purified protein-protein binding, AlphaScreen, 3 h; series mostly up to 46.1 µM; activity change, negative = inhibition: at the top concentration. In short, it runs like this: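 AlphaScreen using 25 nM GST-E1A with 25 nM CtBP-6xHIS; compounds at 2.5 nM–46 uM final, 2 h at room temperature, then donor/acceptor beads (20 ug/mL) for 1 h in the dark. Signal normalized to E1A peptide inhibitor (maximum inhibition) and DMSO.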
In general terms: Quantitative high-throughput screening tests each substance at several concentrations.
As for `O=C(CCn1c(=O)oc2ccccc21)NCc1ccc2c(c1)OCO2`, the “activity change, negative = inhibition” value was 6.99%.
Regarding `COC(=O)c1ccc(NC(=O)c2ccc3c(c2)C(=O)N(Cc2cccnc2)C3=O)cc1`, the “activity change, negative = inhibition” value was 0.063%.
With `CCOC(=O)c1c(C)oc2c1c(C=NCc1ccccn1)c(O)c1ccccc12`, the Potency is 15.1 µM (active).
With `O=C(Oc1ccc(=O)n(-c2ccccc2)n1)c1ccc(F)cc1`, the “activity change, negative = inhibition” value was 7.08%.
Regarding `CSc1cccc(NC(=O)CCCOc2cc(=O)n(C)c3ccccc23)c1`, the “activity change, negative = inhibition” value is 3.84%.
Consider `CCOC(=O)C1CCCN(C2=C(NS(=O)(=O)c3ccc(Br)cc3)C(=O)c3ccccc3C2=O)C1` (stereo unspecified), for which the Potency was 12 µM (active).
As to `COCCn1c(C)cc(C(=O)COC(=O)c2ccccc2Br)c1C`, the “activity change, negative = inhibition” value is -24.1%.
With `CN(C)C1=C2C=CC=CC2/C(=C2/C=Cc3ccccc32)C=C1` (stereo unspecified), the Potency was 15.1 µM (active).
The same measure, in the same setting: the same measure for `O=C1C(NS(=O)(=O)c2cccs2)=C(N2CCN(Cc3ccccc3)CC2)C(=O)c2ccccc21`: 10.7 µM (active); for `CC(=O)Oc1ccc(C(=O)OCC(=O)c2c(N)n(C)c(=O)n(C)c2=O)cc1OC(C)=O`: 6.01 µM (active).
In the case of `CCOc1ccc(NC(=O)c2sccc2-n2cccc2)cc1`, the “activity change, negative = inhibition” value was -14.2%.
For `COc1ccc(NC(=O)CSc2ccc(-c3ccccn3)nn2)cc1OC`, the Potency was 3.79 µM (active).
For `O=c1cc(CSc2ccc(Cl)cc2)nc(-c2ccccn2)[nH]1`, the Potency was 2.13 µM (active).
With `CCc1ccc(NC(=O)COC(=O)c2ccccc2OCC(=O)N(C)C)cc1`, the “activity change, negative = inhibition” value was 8.66%.
On to `CCn1c2ccccc2c2cc(NC(=O)COC(=O)c3ccc(NC(=O)CC#N)cc3)ccc21`, for which the “activity change, negative = inhibition” value was -2.9%.
For `O=C(Nc1ccon1)c1ccc(N2CCCCC2)c([N+](=O)[O-])c1`, the “activity change, negative = inhibition” value was -18%.
In the case of `CS(=O)(=O)n1nc(OC(=O)c2cccs2)cc1N`, the “activity change, negative = inhibition” value was -10.9%.
As to `CC1=C(/C=C/C(C)=C/C=C/C(C)=C/C(=O)Nc2ccc(O)cc2)C(C)(C)CCC1`, the “activity change, negative = inhibition” value was -22%.
Turning to `CC(=O)c1ccc(OC(=O)/C=C/c2ccccc2)cc1`, the Potency is 0.536 µM (active).
As for `N#CC1=C(N)n2c(s/c(=C\c3cccs3)c2=O)=C(C#N)C1c1cccs1` (stereo unspecified), the Potency is 13.5 µM (active).
Consider `O=S(=O)(Nc1cccc(-c2cn3cccnc3n2)c1)c1ccccc1`, for which the Potency is 4.26 µM (active).
With `COc1cc(/C=C2\SC(=S)N(CCC(=O)Nc3cccc(O)c3)C2=O)cc(OC)c1OC`, the “activity change, negative = inhibition” value was -14.7%.
On to `Cc1ccc(Nc2nc(NCCO)nc3c2cnn3C)cc1Cl`, for which the Potency is 7.57 µM (active).
Consider `Oc1c(C(Nc2nc3ccccc3s2)c2ccco2)ccc2cccnc12` (stereo unspecified), for which the Potency is 6.75 µM (active).
Take `Cc1cc(NC(=O)c2cccc(N3C(=O)CCC3=O)c2)no1`: the “activity change, negative = inhibition” value was 5.6%.
Consider `CS(=O)(=O)c1ccc(C(=O)Nc2nc(-c3ccco3)c(-c3ccco3)s2)cc1`, for which the Potency was 13.5 µM (active).
